Pf growth 96h – P. falciparum growth inhibition at 96 hours | P. falciparum luciferase reporter growth, 96 h | Potency, µM (top dose mostly 28.7 µM), for inactives: at the highest dose activity change, negative = inhibition, actives largely listed as inhibitors | 320,000 tested, 6.9% active | AID 504834; note: % is set by controls: 0 for no effect and ±100 for the full control effect
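Two-generation exposure (96 h) targets delayed-death phenotype. Reporter parasites carrying integrated firefly luciferase, in red cells at 2% hematocrit and 0.05% parasitemia final, kept at 37 C, 5% CO2; luminescence loss indicates inhibition.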
Pf growth 48h – inhibits P. falciparum growth in the first generation, 48 h; 310,000 tested, 5.9% active; P. falciparum luciferase growth in erythrocytes, 48 h; Potency, µM (titrated, usually from 28.7 µM), for inactives: top-dose activity change, negative = inhibition, usual class: inhibitors; note: % is set by controls: 0 for no effect and ±100 for the full control effect
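Parasite viability was followed by luminescence of a genomically integrated firefly luciferase. Cultures held 0.1% parasitemia at 2% hematocrit (final), incubated under 5% CO2 at 37 C.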
NS1 function inh – blocks influenza NS1 protein function; Potency, µM (series often up to 46.1 µM), for the others: at the highest dose activity, positive = more growth; 270,000 tested, 0.4% active; calls by dose curve; note: actives are rising curves; nearly all actives have a fitted effect of over 50% in size
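S. cerevisiae expressing influenza A NS1, grown in glucose, washed, then diluted 1:100 into pH 6.0 -URA galactose medium with 23 nl compound. Growth recovery read as OD600; NS1-free strain serves as control.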
Sm TGR inh – inhibitors of Schistosoma mansoni thioredoxin glutathione reductase | Q962Y6 | purified TGR, DTNB reduction, TNB absorbance 405 nm | Potency, µM (top dose mostly 114 µM), without a hit: at the top dose activity change, negative = inhibition, usual class: inhibitors | 360,000 tested, 3% active | AID 485364; note: % is set by controls: 0 for no effect and ±100 for the full control effect; nearly all actives have a fitted effect of over 60% in size
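Kinetic colorimetric format: TGR-catalysed, NADPH-driven DTNB reduction monitored via TNB absorbance. Enzyme dispensed at 20 nM; compound exposure 15 min at room temperature before reaction start.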
AMA1-RON2 inh – inhibitors of Plasmodium falciparum AMA1-RON2 interaction. AlphaScreen AMA1-biotinylated RON2 peptide binding. Potency, µM (highest dose often 58.2 µM), inactives show at the highest dose activity change, negative = inhibition, usual class: inhibitors. 360,000 tested, 0.2% active;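 note: 0% = vehicle wells and -100% = peptide control; nearly all actives have a fitted effect of over 45% in size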
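AMA1 (3D7) with his tag at 25 nM final met compounds first, then biotinylated RON2 peptide at 25 nM; detection used donor plus acceptor beads, 10 µg/mL apiece, read by AlphaScreen after 30 min at room temperature.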
Active calls of the source: *; i = inactive; ? = inconclusive; . = no result given; [ ] = dose if it differs, or a comment. Rows were chosen to be rich in hits. Some 11% of all compounds tested hit in one or more screens of this group. Unless noted, calls come from the whole dose curve; as a rule, active = well fitted curve in the direction sought with a large enough effect; inconclusive = small, poorly fitted or top-dose-only effect, or another doubt; inactive = no such curve, though single readings can be large; an effect the other way counts as inactive or inconclusive. Potency is the fitted concentration of half-maximal effect.

SMILES	Pf growth 96h	Pf growth 48h	NS1 function inh	Sm TGR inh	AMA1-RON2 inh
COc1cc(OC)c(C(=O)Nc2ccc(S(=O)(=O)N3CCCCC3)cc2)cc1OC	15µM*	?	.	-10%	-13%
O=S(=O)(c1ccc(Oc2ccc(Cl)cc2)c(S(=O)(=O)N2CCCCC2)c1)N1CCCCC1	.	4.7µM*	?	15%	4%
COc1ccc(SCCN2CC[C@@H](C(C)(C)C)CCC2=O)cc1	?	0%	.	-14%	2%
Cc1ccc(S(=O)(=O)N2CCC(=O)N(C(COCc3ccc(Cl)c(Cl)c3)Cc3ccccc3)CC2)cc1 (stereo unspecified)	?	9.3µM*	19%	-7%	-5%
CCCCn1nc2cc(C(=O)NCC3CC3)ccc2c1OCC	?	?	-10%	-24%	0%
CCOC(=O)c1ccccc1NC(=O)Cn1c(=O)n(-c2ccc(CC)cc2)c(=O)c2c(C)c(C(=O)N(C)C)sc21	.	.	.	-2%	.
CC(C)Nc1nc2ccccc2c(=O)[nH]1	10µM*	-14%	-2%	14%	-5%
Cc1ccc(C2=NN(C(=O)CSc3nnnn3C)C(c3ccco3)C2)cc1 (stereo unspecified)	-28%	?	.	?	2%
O=C(CSc1nnc(CN2CCOCC2)n1-c1ccc(Cl)cc1)N1CCc2ccccc21	.	.	-15%	.	0%
NS(=O)(=O)c1ccc(CCNC(=O)CCCCCNc2nc(=S)[nH]c3ccccc23)cc1	2.9µM*	-7%	-4%	0%	.
CCOc1ccc(CNC(=O)NS(=O)(=O)c2ccc(OC)cc2)cc1	2.9µM*	15%	-7%	0%	0%
CCC(CC)C(=O)N1CCc2cc(OC)c(OC)cc2C1COc1ccc2c(C)cc(=O)oc2c1 (stereo unspecified)	.	.	.	-1%	.
Cc1ccc(Cl)cc1N1CCN(CCCNC(=O)c2nnc(Cc3cccc(Cl)c3)o2)CC1	.	.	.	1%	.
COC(=O)C1=C(c2ccccc2OCc2ccccc2)C[C@@H]2CC[C@H]1N2C(=O)NCc1ccc(N(C)C)cc1	?	6.6µM*	.	0%	?
O=S(=O)(Nc1cc(Sc2cccc3cccnc23)c(O)c2ccccc12)c1ccc(F)cc1	7%	2.6µM*	-18%	3.5µM*	-13%
CC(C(=O)N(C)C1CCS(=O)(=O)C1)N1C(=O)/C(=C/c2ccco2)SC1=S (stereo unspecified)	?	-16%	19%	25µM*	-7%
Cc1cc(C(=O)CS(=O)(=O)c2ccc(F)cc2)cc(C)c1OC(=O)N(C)C	149%	i	.	-2%	1%
COc1cc2cc(CN(CCCO)S(=O)(=O)c3ccccc3Cl)c(=O)[nH]c2cc1OC	?	?	-14%	-3%	-1%
CCOc1ccc(-c2cnc(NCc3ccc(C(F)(F)F)cc3)n2C)cc1	.	.	.	0%	.
COc1ccc(-c2nc(CS(=O)CC(=O)N3CCN(C)CC3)c(C)o2)cc1 (stereo unspecified)	2%	?	12%	-36%	-4%
Cc1ccc2c(c1)c1c(n2CC(O)Cn2c(C)nc3ccccc32)/C(=N\O)CCC1 (stereo unspecified)	?	12µM*	-63%	4%	-11%
Cn1c2cc(C#N)sc2c2cnn(Cc3ccc(F)cc3)c(=O)c21	4%	1%	.	9%	.
CCOC(=O)C1=CN(Cc2cccc(-c3ccc4c(c3)OCO4)c2)S(=O)(=O)N(C)C1C (stereo unspecified)	.	.	.	.	-13%
COc1ccc(-n2c(SCC(N)=O)nc3sc4c(c3c2=O)CCN(C)C4)cc1	2.1µM*	?	24%	-17%	-9%
Cc1cc(NC(=O)CCC(=O)N(c2ccccc2)C(C(=O)NC2CCCC2)c2ccccc2C)no1 (stereo unspecified)	?	13µM*	3%	-3%	-3%
SMILES	Pf growth 96h	Pf growth 48h	NS1 function inh	Sm TGR inh	AMA1-RON2 inh
N#Cc1ccc(S(=O)(=O)NC2CCCCNC2=O)cc1 (stereo unspecified)	-4%	.	-7%	27%	7%
CC(C)(C)C1CCC(C(=O)Nc2ccccc2N2CCOCC2)CC1 (stereo unspecified)	?	9.3µM*	.	21%	3%
O=C(CSc1nnc(Cc2ccccc2)o1)c1ccccc1	?	26%	-1%	0%[57.1 µM]	24%
COc1ccc(NC(=O)N2CCN3CCCCC3C2)cc1OC (stereo unspecified)	.	.	.	3%	.
Cc1ccc(NC(=O)C(=O)NCC(c2ccc3c(c2)OCO3)N2CCOCC2)cc1C (stereo unspecified)	.	.	.	16%	.
Cc1cc(C(=O)Nc2cccc3ccccc23)n(-c2ccccc2)n1	3.3µM*	-13%	.	-5%	9%
O=C1NC[C@@H]2CCCN2C1=O	.	.	.	.	4%
O=C(NCc1ccco1)c1c2c(nc3ccccc13)CCC2	31%	-21%	-8%	40µM*	?
O=S(=O)(c1ccc(F)cc1)N(CCO)CC(O)Cn1c2ccccc2c2ccccc21 (stereo unspecified)	?	15µM*	-35%	0%	-8%
COC(=O)c1c(C)[nH]c(C(=O)C(C)OC(=O)c2c(C)noc2C)c1C (stereo unspecified)	4.1µM*	?	.	-8%	-4%
CCOc1ccc(CN2CCN(CC3=Cc4cccc(OC)c4OC3)CC2CCO)cc1 (stereo unspecified)	?	10µM*	-1%	-11%[57.1 µM]	-6%
NC(c1ccccc1)c1csc(Nc2ccc(C(=O)c3ccccc3)cc2)n1 (stereo unspecified)	.	.	.	.	17%
O=C(NS(=O)(=O)NC1CCCCC1)C1=C(N2CCCC2)COC1=O	.	.	.	.	8%
NC(=S)N=Nc1c(O)[nH]c2cc(F)c(F)cc12	9.3µM*	?	10%	-11%	65%
CCOC(=O)c1c(C)n(-c2ccc(C)cc2)c2ccc(O)c(CN(C)C)c12	32%	10µM*	0%	.	-17%
Cc1cc(N2CCC(C)CC2)nc2ccc(NC(=O)Cc3ccccc3Br)cc12	.	.	.	-7%	.
O=C(OCCOc1ccccc1F)c1cccc(S(=O)(=O)N2CCOCC2)c1	?	?	.	-13%	8%
c1cncc(-c2nc(N3CCCCCC3)c3ccccc3n2)c1	.	0.47µM*	-94%	4%	8%
CCCc1c(C(=O)Nc2ccc(F)cc2C)cnn1-c1ccccc1	5%	-2%	-40%	6%	-14%
COc1ccc(NC(=O)C(CC(=O)O)Cc2ccccc2)cc1 (stereo unspecified)	7.4µM*	4%	-7%	1%	7%
O=C(CSc1nc2ccc(Nc3nc(N4CCOCC4)nc(N4CCOCC4)n3)cc2s1)Nc1ccccc1Cl	2.6µM*	12µM*	12%	1%	36%
CCn1c(/N=C/c2c[nH]c3ccccc23)nc2ccccc21	1.9µM*	12%	-112%	-18%	-11%
CC1(C)CC(N2CCCC2)=CC(=[N+]2CCCCCC2)C1	-20%	?	.	-8%	12%
NC(N)=N/N=C\c1ccc(O)c(C(=O)O)c1	.	.	-1%	.	.
